Marburg entry inh: Marburg virus entry inhibition | Marburg virus pseudotyped entry inhibition, cell reporter | Potency, µM (series often up to 37.8 µM), for inactives: at the top dose activity change, negative = inhibition, actives largely listed as inhibitors | 300,000 compounds, 1.8% hits; calls by dose curve; tested in HEK293 cells; also: potency is read from the fitted curve at half-maximal effect
HCMV inh: inhibitors of human cytomegalovirus; HFF cells, HCMV-luciferase reporter, 72 h; hits give low values; activity change, negative = inhibition, % at 57.5 µM; 410,000 compounds, 4.5% hits; AID 1259415; in the data active = activity change below about -60%; inconclusive = no clear call, values can overlap the other calls; inactive = above about -39%
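After 16 h attachment at 37C, HFF cells received test compound and HCMV-luciferase (1 PFU/cell); reporter luminescence read 72 h later, data normalized against buffer-only and known inhibitor Salinomycin.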
LASV entry inh: Lassa virus entry inhibition; Lassa virus pseudotype entry inhibition, cell reporter; Potency, µM (doses to about 37.9 µM), for the others: at the highest dose activity change, negative = inhibition, most hits filed as inhibitors; 300,000 compounds, 1.2% hits; AID 540256; calls by dose curve; tested in HEK293 cells; also: potency is read from the fitted curve at half-maximal effect; nearly all actives have a fitted effect of over 50% in size
HCV inhibitor: HCV inhibition; Huh7.5.1 HCVcc-Cre infection, luciferase reporter, 44 h; Potency, µM (titrated, usually from 41.8 µM), inactives show top-dose activity change, negative = inhibition, hits mostly inhibitors; 340,000 compounds, 3.4% hits; AID 651820; also: potency is read from the fitted curve at half-maximal effect
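HCVcc-Cre virus at an moi near 0.5 was added right after compound to cells cultured 4 h from seeding (1,000 cells/well). Luciferase activity was determined 44 h later, 15 min after substrate addition at RT.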
Pf growth 48h: inhibits P. falciparum growth in the first generation, 48 h; P. falciparum luciferase growth in erythrocytes, 48 h; Potency, µM (top dose mostly 28.7 µM), without a hit: at the top dose activity change, negative = inhibition, hits mostly inhibitors; 310,000 compounds, 5.9% hits; also: potency is read from the fitted curve at half-maximal effect
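Parasite viability was followed by luminescence of a genomically integrated firefly luciferase. Cultures held 0.1% parasitemia at 2% hematocrit (final), incubated under 5% CO2 at 37 C.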
Pf growth 96h: P. falciparum growth inhibition at 96 hours. P. falciparum luciferase reporter growth, 96 h. Potency, µM (top dose mostly 28.7 µM), inactives show top-dose activity change, negative = inhibition, most hits filed as inhibitors. 320,000 compounds, 6.9% hits. AID 504834; also: potency is read from the fitted curve at half-maximal effect
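P. falciparum expressing integrated firefly luciferase, in erythrocytes at 2% hematocrit, 0.05% parasitemia, incubated with compounds 96 h at 37 C, 5% CO2. Growth inhibition read as loss of luminescence; two-generation exposure targets delayed-death apicoplast inhibitors.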
An asterisk follows results filed as active; i = inactive; u = inconclusive; x = not tested or not shown; [ ] = another dose, or the depositor's remark. Hits are enriched below; roughly 14% of the tested compounds scored in any of these assays. Unless noted, calls follow the shape of the dose curve; as a rule, active = well fitted inhibition curve with a large enough effect; inconclusive = small, poorly fitted or top-dose-only effect, or another doubt; inactive = no such curve, though single readings can be large or run the other way. % is scaled to controls: 0 for no effect and ±100 for the full control effect.

SMILES	Marburg entry inh	HCMV inh	LASV entry inh	HCV inhibitor	Pf growth 48h	Pf growth 96h
CCN(c1ccccc1)S(=O)(=O)c1cc(C(=O)NCC(c2ccco2)N2CCCCC2)ccc1C (stereo not drawn)	u	-19.5	u	u	x	x
CCCCc1cc(=O)oc2cc(C)cc(O)c12	-24.1%	u	-19.6%	u	u	u
Cc1cc(C)c(S(=O)(=O)c2ccccc2C)c(SCC(C)C)n1	u	5.1	0.1%	u	u	11.7µM*
CCOc1ccc(C(=O)NCCC2=CCCCC2)cc1OCC	u	96.0	-27.8%[46.1 µM]	5.01µM*	-15.7%	28.0%
CCCNC(=O)C1(C)CCCN(C(=O)/C=C/c2ccccc2)C1 (stereo not drawn)	x	-34.1	x	x	x	x
C=CCNCCOCCOc1ccc(Cl)cc1C(C)(C)C	u	14.0	-15.7%	u	-8.3%	u
CC(=O)c1ccc(N2C(=O)N(Cc3cc(C)ccc3C)c3ccccc3S2(=O)=O)cc1	x	u	-10.3%[46.1 µM]	x	x	x
COc1ccc(-c2sc3cc(OC)c(OC)cc3c2C#CC(C)(C)O)cc1	x	-32.1	x	1.41µM*	u	u
CC(C)(C)[C@H]1C=C(C(=O)N2CCN(Cc3ccccc3)CC2)O[C@@H](OCCCCO)C1	x	16.9	x	10.7%	u	u
O=C(Nc1ccc(-c2nc3ccc(NC(=O)c4cccs4)cc3[nH]2)cc1)c1cccs1	u	-83.5*	u	u	2.62µM*	x
Cc1nc(-c2cccnc2)sc1C(=O)Nc1ccc(C(F)(F)F)cc1	7.0%	u	10.9%	u	u	0.0%
O=[N+]([O-])c1ccc(O)c(C=Nc2ccc3nc(-c4ccccc4)[nH]c3c2)c1	u	8.2	15.8%	17.2%	-9.2%	1.47µM*
COCc1c(Br)c(C)nc(OCC(=O)N/N=C/c2cc(C)n(-c3ccc([N+](=O)[O-])cc3)c2C)c1C#N	u	17.9	u	u	11.7µM*	u
CC[C@@]1(C(=O)OC)N[C@H](CN(C)C(=O)Nc2ccc(Cl)cc2)[C@@H]2C(=O)N(Cc3ccccc3)C(=O)[C@@H]21	x	-17.5	x	9.1%	x	x
CCN1CCCC1CN(Cc1cc2c(C)cc(C)cc2[nH]c1=O)C(=O)NC1CCCCC1 (stereo not drawn)	u	-18.4	-3.2%	-6.9%	9.28µM*	x
O=C(O)c1ccc(-n2c(/C=C\c3ccc(O)cc3)nc3ccccc3c2=O)cc1	x	-13.5	-14.2%[46.1 µM]	x	x	x
COc1ccc(C2Oc3ccccc3C3=C2C(c2cccs2)n2ncnc2N3)cc1 (stereo not drawn)	u	9.6	u	u	8.28µM*	x
COC(=O)c1ccc(C(=O)OC)c(NC(=O)c2c(-c3ccccc3)noc2C)c1	-3.3%[46.1 µM]	-2.3	-6.0%[46.1 µM]	x	x	x
Cc1cc(N2CCN(C(c3ccccc3)c3ccccc3)CC2)n2ncnc2n1	9.6%	-97.3*	-1.5%	1.2%	-22.4%	-20.9%
CCCn1c(CC)nc([N+](=O)[O-])c1Sc1ccc(C)cc1	-7.5%	-20.1	-5.6%	-12.9%	u	10.4µM*
CC1CCC2(CC1)NC(=O)N(CC(=O)NC(=O)NC1CCCC1)C2=O (stereo not drawn)	0.3%	11.2	-7.7%	-20.1%	-14.5%	13.1µM*
CCN(CC)C(=O)CC(c1ccc(OC)cc1)c1c(OC)cc(OC)c2ccc(=O)oc12 (stereo not drawn)	x	16.5	x	0.9%	10.4µM*	u
CCOc1ccc(-c2c(C(=O)N/N=C/c3cccc(Br)c3)nnn2-c2nonc2N)cc1	x	-63.0*	x	34.1%	u	2.94µM*
O=C(NCc1ccc2c(c1)CCN2C(=O)c1ccc(Cl)cc1)c1ccco1	x	14.7	u	x	x	x
O=C1C(=O)N(C2CCN(C(=O)c3ccc(F)cc3)CC2)CCN1Cc1ccc(F)cc1	x	-4.0	9.6%[46.1 µM]	x	x	x
Cc1nc2c([nH]1)c(=O)n(C)c(=O)n2Cc1ccco1	u	x	-16.5%	x	4.4%	5.36µM*
COc1ccc(NCc2cc3cc4c(cc3n(CC(=O)Nc3ccc(C)cc3C)c2=O)OCO4)cc1	x	1.1	14.2%[46.1 µM]	x	x	x
Cc1cc2cc(CN(CCN3CCOCC3)C(=O)Nc3ccccc3F)c(=O)[nH]c2cc1C	-21.5%	0.7	-11.9%	4.1%	9.28µM*	x

Screens deposited in PubChem BioAssay by National Center for Advancing Translational Sciences (NCATS).
